# Data taken from the antibiotic and cytotoxicity screens of Wong et al. (2023).
# In all, about 39,000 compounds went through this assay and about 3,300 (8.5%) were called active. This excerpt belongs to a sample that is enriched for actives.
# Tested on: HepG2
# Experiment: cytotoxicity call (relative viability < 0.9)
# Conditions: 10 µM
row,SMILES,cytotoxicity call
1,O=C(O[C@@H]1O[C@H]2COC(=O)c3cc(O)c(O)c(O)c3-c3c(cc(O)c(O)c3O)C(=O)O[C@@H]([C@H]1O)[C@@H]2OC(=O)c1cc(O)c(O)c(O)c1-c1c(C(=O)O)cc(O)c(O)c1O)c1cc(O)c(O)c(O)c1,active
2,COc1ccc(CN(C)C[C@@H]2OCCCC[C@H](C)Oc3ccc(NC(=O)Nc4ccc(OC)cc4)cc3C(=O)N([C@H](C)CO)C[C@H]2C)cc1,inactive
3,COC(=O)C[C@@H]1CC[C@H]2[C@@H](COC[C@@H](O)CN2S(=O)(=O)c2ccccc2C)O1,inactive
4,O=C(O)CCn1ccnc1,inactive
5,COc1ccc(NC(=O)Nc2cccc3c2O[C@H](CN(C)Cc2ccc(Cl)c(Cl)c2)[C@H](C)CN([C@@H](C)CO)C3=O)cc1,inactive
6,C[C@H](CO)N1C[C@H](C)[C@@H](CN(C)Cc2ccc(C(=O)Nc3ccccc3N)cc2)Oc2ccc(NC(=O)Nc3cccc4ccccc34)cc2C1=O,inactive
7,C[C@@H]1CN([C@@H](C)CO)C(=O)c2cc(NC(=O)Cc3cn(C)c4ccccc34)ccc2O[C@@H]1CN(C)Cc1ccc(Oc2ccccc2)cc1,inactive
8,COc1ccccc1NC(=O)N(C)C[C@H]1OCc2ccccc2-c2c(n(C)c3ccccc23)C(=O)N([C@H](C)CO)C[C@@H]1C,inactive
9,C[C@@H]1CN([C@H](C)CO)C(=O)c2cc(NC(=O)Cc3ccccc3)ccc2O[C@@H](C)CCCCO[C@H]1CN(C)S(=O)(=O)c1cccs1,inactive
10,COc1ccc(S(=O)(=O)N(C)C[C@H]2OCCCC[C@@H](C)Oc3ccc(NS(=O)(=O)c4cn(C)cn4)cc3C(=O)N([C@@H](C)CO)C[C@@H]2C)cc1,inactive
11,C[C@@H]1CN([C@H](C)CO)C(=O)c2cc(C3=CCCC3)cnc2O[C@H]1CN(C)S(=O)(=O)c1cn(C)cn1,inactive
12,FC(F)(F)Oc1ccccc1,inactive
13,C[C@H](NC(=O)C[C@H]1CC[C@@H](NC(=O)CN2CCOCC2)[C@@H](CO)O1)c1ccccc1,inactive
14,C[C@H](CO)N1C[C@H](C)[C@@H](CN(C)Cc2ccc(C(F)(F)F)cc2)Oc2ccc(NC(=O)Nc3ccc4c(c3)OCO4)cc2C1=O,inactive
15,C[C@H](CO)N1C[C@H](C)[C@@H](CN(C)Cc2ccc(Cl)c(Cl)c2)OCCCC[C@H](C)Oc2ccc(NS(=O)(=O)c3ccc(F)cc3)cc2C1=O,inactive
16,Cn1c(S(=O)(=O)CC(N)=O)nc2ccccc21,inactive
17,C[C@H]1CN([C@@H](C)CO)C(=O)Cc2cc(NC(=O)CCN3CCOCC3)ccc2O[C@@H]1CN(C)S(=O)(=O)c1cccs1,inactive
18,CSc1nc(C)cc(OCCO)n1,inactive
19,O=C(C[C@@H]1C[C@@H]2c3cc(NC(=O)Nc4ccc(C(F)(F)F)cc4)ccc3O[C@@H]2[C@H](CO)O1)NCCc1ccccc1,inactive
20,CCS(=O)(=O)Nc1ccc2c(c1)C(=O)N(C)C[C@@H](OC)[C@H](C)CN(Cc1cccnc1)[C@H](C)CO2,inactive
21,C[C@@H]1CN([C@@H](C)CO)S(=O)(=O)c2ccc(C3=CCCCC3)cc2O[C@H]1CN(C)C(=O)C1CCOCC1,inactive
22,Clc1ccc2ncccc2c1,inactive
23,COc1ccc(NC(=O)N(C)C[C@H]2OCCCC[C@H](C)Oc3ccc(NC(=O)Cc4ccccc4)cc3C(=O)N([C@H](C)CO)C[C@H]2C)cc1,inactive

row,SMILES,cytotoxicity call
1,C[C@@H]1CN([C@@H](C)CO)C(=O)c2cc(NC(=O)Nc3ccc(F)cc3)ccc2O[C@@H](C)CCCCO[C@@H]1CN(C)Cc1ccc2c(c1)OCO2,active
2,CCCN(C)C[C@@H]1OCCCC[C@H](C)Oc2ccc(NC(=O)Nc3ccc4c(c3)OCO4)cc2C(=O)N([C@H](C)CO)C[C@@H]1C,inactive
3,C[C@H](CO)N1C[C@H](C)[C@@H](CN(C)Cc2ccc(-c3ccccc3)cc2)Oc2ccc(NC(=O)Cc3cn(C)c4ccccc34)cc2CC1=O,inactive
4,C[C@H]1CN([C@@H](C)CO)C(=O)c2cc(NC(=O)Cc3cn(C)c4ccccc34)ccc2O[C@@H]1CN(C)C(=O)Nc1ccc(C(F)(F)F)cc1,active
5,OCCC12CC3CC(CC(C3)C1)C2,inactive
6,Cc1ccc(S(=O)(=O)Nc2ccc3c(c2)C(=O)N([C@H](C)CO)C[C@H](C)[C@@H](CN(C)Cc2ccc(Cl)c(Cl)c2)OCCCC[C@@H](C)O3)cc1,inactive
7,COc1ccc(CN(C)C[C@H]2Oc3c(NC(=O)c4ccc(-c5nccs5)cc4)cccc3C(=O)N([C@H](C)CO)C[C@@H]2C)cc1,inactive
8,COc1ccc(CN(C)C[C@H]2OCCCC[C@H](C)Oc3ccc(NC(=O)Nc4ccc(C(F)(F)F)cc4)cc3C(=O)N([C@H](C)CO)C[C@@H]2C)cc1,active
9,CN(C)S(=O)(=O)N(C)c1ccccc1,inactive
10,Cc1ccc(S(=O)(=O)Nc2ccc3c(c2)C(=O)N([C@@H](C)CO)C[C@@H](C)[C@H](CN(C)S(=O)(=O)c2ccc(F)cc2)O3)cc1,inactive
11,Cc1ccc2nc(SCc3ccc4ccccc4c3)[nH]c2c1,active
12,C[C@H](CO)N1C[C@H](C)[C@H](CN(C)Cc2ccc(Cl)c(Cl)c2)OCCCC[C@H](C)Oc2ccc(NC(=O)Nc3ccc(F)cc3)cc2C1=O,active
13,C[C@@H]1CN([C@H](C)CO)C(=O)c2cccc(NS(=O)(=O)c3cccs3)c2O[C@H]1CN(C)S(=O)(=O)c1ccccc1,inactive
14,C=CC[C@H](CC(=O)N(CCO)Cc1ccccc1)C(=O)N[C@H](COC(=O)[C@H](CC=C)CC(=O)OC(C)(C)C)Cc1c[nH]c2ccccc12,inactive
15,O=C(C[C@@H]1CC[C@H](NC(=O)Nc2ccc3c(c2)OCO3)[C@@H](CO)O1)NCCCN1CCOCC1,inactive
16,C[C@H]1CN([C@@H](C)CO)C(=O)Cc2cc(NC(=O)Nc3cc(Cl)cc(Cl)c3)ccc2O[C@H]1CN(C)S(=O)(=O)c1ccc(Cl)cc1,active
17,C[C@H]1CN([C@@H](C)CO)C(=O)c2cc(NC(=O)c3ccncc3)ccc2O[C@H]1CN(C)Cc1ccc(Oc2ccccc2)cc1,inactive
18,O=C(CN1CCNCC1)c1ccc(F)cc1,inactive
19,CCS(=O)(=O)NCC[C@@H]1CC[C@H](NC(=O)Cc2ccccn2)[C@@H](CO)O1,inactive
20,C[C@@H]1CCCCO[C@H](CN(C)S(=O)(=O)c2cccs2)[C@@H](C)CN([C@H](C)CO)C(=O)c2cc(NC(=O)Nc3ccccc3)ccc2O1,inactive
21,COc1ccc(NC(=O)N2C[C@H](O)COC[C@@H]3O[C@@H](CC(=O)NCc4ccccc4OC)CC[C@H]32)cc1,inactive
22,C[C@H]1CN([C@@H](C)CO)S(=O)(=O)c2ccc(C#Cc3ccncc3)cc2O[C@H]1CN(C)C(=O)C1CCCCC1,inactive
23,NCc1csc2c1CCCC2,inactive

row,SMILES,cytotoxicity call
1,Cn1cnc(S(=O)(=O)N2C[C@@H](O)COC[C@@H]3O[C@@H](CC(=O)NCc4cccc(F)c4)CC[C@H]32)c1,inactive
2,C[C@@H]1CCCCO[C@H](CN(C)S(=O)(=O)c2ccc(Cl)cc2)[C@@H](C)CN([C@H](C)CO)C(=O)c2cc(NS(=O)(=O)c3cccs3)ccc2O1,inactive
3,C[C@@H]1CN([C@H](C)CO)C(=O)c2cc(NS(=O)(=O)c3cccs3)ccc2O[C@@H]1CN(C)Cc1ccc(Oc2ccccc2)cc1,active
4,O=c1c(-c2ccc(O)cc2)coc2cc(O[C@@H]3O[C@H](CO)[C@@H](O)[C@H](O)[C@H]3O)ccc12,inactive
5,C[C@H](CO)N1C[C@H](C)[C@@H](CN(C)Cc2ccc(C(=O)Nc3ccccc3N)cc2)Oc2c(NC(=O)Nc3ccccc3)cccc2C1=O,inactive
6,NC(=O)[C@H]1C[C@@H]2C=C[C@H]1C2,inactive
7,C[C@@H](O)[C@H](N)C(=O)O,active
8,C[C@H]1CN([C@@H](C)CO)C(=O)c2cc(C#CC3(O)CCCC3)cnc2O[C@H]1CN(C)S(=O)(=O)c1ccc(F)cc1,inactive
9,C[C@H]1CN([C@@H](C)CO)S(=O)(=O)c2ccc(C#CC3CC3)cc2O[C@@H]1CN(C)C(=O)c1cccc(F)c1,inactive
10,C[C@@H]1CCCCO[C@H](CN(C)S(=O)(=O)c2ccccc2)[C@H](C)CN([C@@H](C)CO)C(=O)c2cc(NC(=O)Nc3ccc(F)cc3)ccc2O1,active
11,C[C@H]1CN([C@@H](C)CO)S(=O)(=O)c2ccc(C#Cc3cccnc3)cc2O[C@@H]1CN(C)C(=O)CN(C)C,inactive
12,C[C@@H]1CN([C@@H](C)CO)C(=O)c2cc(NC(=O)Nc3ccc(F)cc3)ccc2O[C@@H](C)CCCCO[C@@H]1CN(C)CC1CCCCC1,active
13,Cc1ccc2c(=O)c3ccccc3n(CCCN)c2c1C,active
14,C[C@@H]1CCCCO[C@@H](CN(C)Cc2ccc3c(c2)OCO3)[C@H](C)CN([C@@H](C)CO)C(=O)c2cc(NC(=O)c3ccccc3)ccc2O1,active
15,COC(=O)[C@@H]1N2C(=O)[C@@H](N3C[C@](C)(OC)O[C@@H](Cc4ccccc4)[C@H]3/C=C/C3CC3)[C@H]2SC1(C)C,inactive
16,C[C@H]1CN([C@@H](C)CO)C(=O)c2cccc(NC(=O)C3CCOCC3)c2O[C@H]1CN(C)S(=O)(=O)c1ccccc1,inactive
17,C/C=C/C(=O)N1CCC=CC1=O,inactive
18,COc1ccc(S(=O)(=O)N(C)C[C@@H]2Oc3ccc(NC(=O)c4ccncc4)cc3CC(=O)N([C@H](C)CO)C[C@@H]2C)cc1,inactive
19,Cc1noc(C)c1S(=O)(=O)N(C)C[C@H]1Oc2ccc(NC(=O)C3CC3)cc2CC(=O)N([C@@H](C)CO)C[C@@H]1C,inactive
20,Cc1noc(C)c1S(=O)(=O)Nc1ccc2c(c1)CC(=O)N([C@H](C)CO)C[C@@H](C)[C@@H](CN(C)S(=O)(=O)c1ccc(Cl)cc1)O2,inactive
21,Cc1ccc(C(=O)CCNc2ccc3c(c2)oc2ccccc23)o1,inactive
